# Bioassay records deposited in PubChem by several laboratories.
# HIV RNase H inh-1 = inhibitors of HIV-1 reverse transcriptase RNase H. P04585. RT-RNase H RNA/DNA duplex cleavage, fluorescence. inhibition, % at 10 µM. 65,000 compounds, 1.9% hits; in the data active = inhibition above about 50%
# RmlC RmlD mix = mixture blocks RmlC and RmlD coupled enzyme activity; RmlC/RmlD coupled enzyme inhibition, 384-well mixture HTS; inhibition, % at 5.5 µM; 110,000 compounds, 0.39% hits; in the data active = inhibition above about 30%, passing the limit was not always enough; inconclusive = no clear call, values can overlap the other calls
# HIV RNase H inh-2 = confirmation of HIV-1 reverse transcriptase RNase H inhibitors | shares compounds with HIV RNase H inh-1 | Recombinant RT RNase H, fluorescent RNA/DNA duplex cleavage | inhibition, % at 10 µM | 1,000 compounds, 39% hits; in the data active = inhibition above about 48%; inconclusive = no clear call, values can overlap the other calls
# * hit, by the source's call; ? = inconclusive; . = not tested or not shown. The sample as a whole holds a higher share of hits than the screen did.
SMILES,HIV RNase H inh-1,RmlC RmlD mix,HIV RNase H inh-2
COC(=O)c1ccc(CSc2nnc(Nc3ccc(C)cc3)s2)o1,.,6,.
O=C1c2ccccc2C(=O)N1c1ccc(-c2nc3ccccc3o2)cc1,13,29,.
N#Cc1c(C(F)(F)F)cc(-c2ccccc2)[nH]c1=O,.,28,.
CCC1CC2(C)NC(=O)c3c(sc4c3CC(C)(C)OC4)N2C1=O (centres undefined),79*,.,60*
CCCC(=O)Nc1cc(OC)c(NC(=O)NC2CCCCC2)cc1OC,53*,-8,8
CC(C(=O)Nc1ccccc1-c1ccccc1)N1CCN(C(=O)c2ccco2)CC1 (centres undefined),-10,.,.
CCn1c(C)nc2cc(C(=O)NNS(=O)(=O)c3c(C)c(C)cc(C)c3C)ccc21,.,-11,.
COc1c2c(nc3occc13)C(CCC(C)(C)O)(OC)C(O)CC2 (centres undefined),-38,26,.
CC(CCCC(C)(C)O)NCCO (centres undefined),-6,-67,.
CC(=O)OC(c1nc2ccccc2c(=O)n1C1CC2(OC1=O)c1ccccc1N1C(=O)C(C)(C)N(O)C12)C(C)C (centres undefined),.,-7,.
CC1(C)Cc2c(sc3c2C(=O)NC(c2cccnc2)N3)CO1 (centres undefined),54*,10,6
Cc1noc(C)c1CSc1nnc2c(C)cc3ccccc3n12,-73,.,.
O=C1c2ccccc2C(=O)C1c1ccnc2ccccc12,.,-9,.
O=C(CCc1ccc(Oc2cc([N+](=O)[O-])cc([N+](=O)[O-])c2)cc1)N1CCCCC1,.,-13,.
Cc1cc(=O)n2c(ccc3ccccc32)c1C#N,-19,8,.
COc1ccc2[nH]cc(CCN(C)C)c2c1,-1,-11,.
O=C1CC(N2CCN(c3ccc(O)cc3)CC2)C(=O)N1Cc1cccs1 (centres undefined),81*,-5,20
Cc1ccc(C(C(=O)NC2CCCC2)N(Cc2cccs2)C(=O)c2csnn2)o1 (centres undefined),.,4,.
N=C1C(c2nc3ccccc3c(=O)[nH]2)=C(O)CN1CCc1ccccc1,75*,64,6
COc1ccc(OC)c(S(=O)(=O)Nc2ccc(O)c3ccccc23)c1,83*,-11,?
Cn1cc(C2NC(=O)c3c(sc4c3CCCC4)N2)c2ccccc21 (centres undefined),69*,.,?
COc1ccc(-n2c(C)cc(C(=O)COc3ccc(-n4cnnn4)cc3)c2C)cc1,53*,7,24
O=C(Cn1cc(C(=O)c2cccs2)c2ccccc21)NC1CCCCC1,.,7,.
Cc1ccc(C(=O)CSc2nnc(-c3ccccc3)o2)cc1,.,-3,.
CSc1nc2sc3c(c2c2nnnn12)CCCC3,51*,4,33
SMILES,HIV RNase H inh-1,RmlC RmlD mix,HIV RNase H inh-2
CC(C)CCn1c(SCCc2ccccc2)nc2c1c(=O)[nH]c(=O)n2C,74*,34,5
CCOc1ccc(-n2c(=O)c3c4c(sc3n(CC(=O)NCc3ccco3)c2=O)CCC4)cc1,57*,-10,87*
O=c1ccc2cc3c([nH]c4ccc(Br)cc43)oc-2c1O,88*,10,58*
CC(C)COCC1CC2(CC(C)(c3csc(N)n3)OC2=O)C(=O)O1 (centres undefined),1,.,.
CC(C)Sc1nc2sc3c(c2c2nnc(SCC(=O)NCc4ccco4)n12)CCCC3,86*,-8,67*
CCOC(=O)c1c(C)[nH]c(C)c1C(=O)CSc1nc(N)cc(=O)[nH]1,.,-13,.
CCOC(=O)n1cc(-c2cnc(CNC(=O)C(C)(c3ccccc3)c3ccccc3)o2)c2ccccc21,.,-11,.
CCCC(C(=O)NC1CCCCC1)N(CC1CCCO1)C(=O)CNS(=O)(=O)c1ccc(F)cc1 (centres undefined),58*,-6,12
CCOC(=O)c1c(N)n(Cc2ccco2)c2nc3ccccc3nc12,-4,72,.
CCN(CC)c1ccc(N=Cc2c(O)n(CCC3=CCCCC3)c(=O)[nH]c2=O)cc1,18,2,.
CCn1c(-c2ccc(C)cc2)n[nH]c1=S,.,5,.
O=C(NCCc1cccs1)C12CN(Cc3ccccc3)CC1C(c1cccc([N+](=O)[O-])c1)=NO2 (centres undefined),.,-11,.
CCOC(=O)N1CCc2c(sc3c2C(=O)NC(c2ccc(-c4ccc(Cl)cc4)o2)N3)C1 (centres undefined),74*,.,97*
Cc1cccc(N2CCN(S(=O)(=O)c3ccc4c(c3)n(C)c(=O)c(=O)n4C)CC2C)c1 (centres undefined),57*,3,?
Cc1cc2nnc(SCc3ccccc3)n2c(N)n1,23,14,.
O=S(=O)(c1ccc2nc(-c3ccco3)c(-c3ccco3)nc2c1)N1CCOCC1,76*,3,26
CC(C)Cc1cc(C(=O)Nc2sc3c(c2C#N)CCC3)no1,.,7,.
C=CCSc1nc2c(c(=O)[nH]c(=O)n2C)n1CC,69*,3,75*
COc1ccc(OC)c(-n2nnnc2SCC(=O)NCCc2ccccc2)c1,-26,.,.
O=C(Nc1ccc2nc(-c3ccccc3)[nH]c2c1)c1ccco1,.,-10,.
Cc1ccccc1N1C(=O)CC(Sc2nnc(-c3ccccc3)o2)C1=O (centres undefined),58*,8,45
O=C(CSc1nnc(Cn2c(=O)sc3ccccc32)n1-c1ccccc1)Nc1nccs1,1,-8,.
COc1ccc(N2CCCn3c2nc2c3c(=O)n(CCc3ccccc3)c(=O)n2C)cc1,-21,12,.
CCOC(=O)CSc1nc2ccccc2n1CC(=O)N(C(C)C)C(C)C,-76,3,.
Clc1ccc(-c2nnc3sc(-c4ccc(Br)o4)nn23)cc1,48,2,.
SMILES,HIV RNase H inh-1,RmlC RmlD mix,HIV RNase H inh-2
COc1ccc(N2C(=O)C(Cl)=C(N3CCCC3)C2=O)cc1,52*,-8,-4
C=CCSc1nnc2c(n1)OC(c1c(C)[nH]n(-c3ccccc3)c1=O)Nc1ccccc1-2 (centres undefined),.,-9,.
Cc1coc(NC(=O)CSc2nc(-c3ccc(Cl)cc3)cc(C(F)(F)F)c2C#N)n1,.,4,.
COc1ccc(CCC(=O)N2CC(C)OC(C)C2)cc1 (centres undefined),-3,-13,.
Cn1c(=O)[nH]c(=O)c2c1nc(N1CCCC1)n2CCSc1nc2ccccc2[nH]1,.,6,.
CCOC(=O)c1cccc(NS(=O)(=O)c2ccc(NC(C)=O)cc2)c1,.,4,.
CCCCS/C(=C(/C#N)C(N)=O)c1cc2c([nH]1)CCCC2,81*,-10,0
CN1CCCC(n2nc(Cc3ccc(Cl)cc3)c3ccccc3c2=O)CC1 (centres undefined),.,-10,.
CNc1sc(C(=O)c2cccs2)c(N)c1-c1nc2ccccc2s1,75*,.,38
O=C1C2C(C(=O)N1c1ccncc1)C1C=CC2C12CC2 (centres undefined),74*,-8,29
CC(C(=O)N1CCN(c2ccc(Cl)cc2)CC1)c1ncc(C(F)(F)F)cc1Cl (centres undefined),.,8,.
CCOc1ccccc1NC(=S)NCc1ccco1,.,-12,.
